Bioassay records from PubChem BioAssay.
ALDH1A1 inh: qHTS Assay for Inhibitors of Aldehyde Dehydrogenase 1 (ALDH1A1) | AID 1030, 2008 | Aldehyde dehydrogenase 1A1 (Homo sapiens), P00352 | Potency, µM (doses to about 75.3 µM), most hits filed as inhibitors | 220,000 tested, 7.3% active | Purified ALDH1A1, NADH fluorescence, propionaldehyde substrate; active = well fitted inhibition curve with a large enough effect, not every such curve was filed as active; inconclusive = small, poorly fitted or top-dose-only effect, or another doubt; inactive = no such curve, though single readings can be large or run the other way
Target sequence (P00352 whole entry, looked up): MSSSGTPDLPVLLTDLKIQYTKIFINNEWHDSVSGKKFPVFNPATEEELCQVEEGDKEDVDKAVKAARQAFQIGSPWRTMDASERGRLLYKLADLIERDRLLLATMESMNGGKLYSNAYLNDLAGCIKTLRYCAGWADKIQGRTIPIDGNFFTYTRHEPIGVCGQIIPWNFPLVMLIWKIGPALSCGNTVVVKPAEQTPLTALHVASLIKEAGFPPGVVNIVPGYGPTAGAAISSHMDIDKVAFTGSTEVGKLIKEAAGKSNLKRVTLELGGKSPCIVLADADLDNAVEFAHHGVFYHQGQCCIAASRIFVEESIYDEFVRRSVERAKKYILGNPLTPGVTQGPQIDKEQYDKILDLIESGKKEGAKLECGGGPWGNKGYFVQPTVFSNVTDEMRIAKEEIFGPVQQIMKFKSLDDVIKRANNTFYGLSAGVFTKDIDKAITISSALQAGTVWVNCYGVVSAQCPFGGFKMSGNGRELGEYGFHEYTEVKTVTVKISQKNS
GLA inh pH 4.5: qHTS Assay for Inhibitors of Human alpha-Galactosidase at pH 4.5. Alpha-galactosidase A (Homo sapiens), P06280. purified enzyme, 4-MU-alpha-Gal fluorescence, pH 4.5. activity change, negative = inhibition, % at 105 µM. 230,000 tested, under 10 active. AID 1467, 2008
HPGD block: qHTS Assay for Inhibitors of HPGD (15-Hydroxyprostaglandin Dehydrogenase); 15-hydroxyprostaglandin dehydrogenase [NAD(+)] (Homo sapiens), P15428; 150,000 tested, 4.3% active; AID 894, 2007; purified HPGD, NADH fluorescence kinetic, PGE2 substrate; Potency, µM, hits mostly inhibitors; active = well fitted inhibition curve with a large enough effect, not every such curve was filed as active; inconclusive = small, poorly fitted or top-dose-only effect, or another doubt; inactive = no such curve, though single readings can be large or run the other way
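NADH formation kinetics: reaction with 30 uM PGE2 and 1 mM NAD+ (final), 20 nM enzyme, Tris-HCl pH 8 with Tween 20, after 15 min compound preincubation at room temperature. Fluorescence change, last versus first of five reads.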
ALOX12 inhib: qHTS Assay for Inhibitors of 12-hLO (12-human lipoxygenase); Polyunsaturated fatty acid lipoxygenase ALOX12 (Homo sapiens), P18054; purified 12-hLO, xylenol orange hydroperoxide absorbance; Potency, µM (highest dose often 57.1 µM), most hits filed as inhibitors; 150,000 tested, 0.12% active; note: nearly all actives have a fitted effect of over 55% in size
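Xylenol orange chromogenic assay: hydroperoxide from 12hLO oxidises Fe(II), giving red-shifted Fe(III)-XO absorbance. Conditions: 150 nM enzyme, 40 uM arachidonic acid, 25 mM Hepes pH 7.0, 0.01% Triton X-100, 30 min, room temperature.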
aGal spleen mod: qHTS Assay for Inhibitors and Activators of Human alpha-Galactosidase From Spleen Homogenate | 240,000 tested, 0.008% active | Alpha-galactosidase A (Homo sapiens), P06280 | Potency, µM (top dose mostly 80 µM), most hits filed as inhibitors | human spleen homogenate, 4MU-alpha-Gal fluorescence, 40 min
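Human spleen homogenate (1 ug) as enzyme source, 4-methylumbelliferyl-alpha-D-galactopyranoside 1 mM final, citrate/phosphate pH 5.0 with 0.01% Tween-20. Compounds 40 min at 37C, NaOH/glycine stop; fluorescence Ex 365/Em 440, Hill-fit AC50.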
PNC assembly inh: High Content Assay for Compounds that inhibit the Assembly of the Perinucleolar Compartment | PC3M PTB-GFP, PNC prevalence imaging, 16 h; stronger effect = lower value | activity change (PNC), negative = inhibition, % at 10 µM | 140,000 tested, 3.1% active | AID 2417, 2010;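 active = readout at or below -70, meaning at least 70% loss of cells showing the perinucleolar compartment, a nuclear body marking cancer cells; inconclusive = readout between -30 and a set limit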
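Read-out is percentage of cells bearing a perinucleolar compartment, from automated 20x imaging of fixed, Hoechst-stained PC3M PTB-GFP cells. Cells were seeded 4 h, then exposed 16 h to compound (23 nl of library stock) in duplicate plates.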
Hits are given with their value; 0 = inactive; ? = inconclusive; - = no result shown; [ ] = remark or other dose. A selection: hits, their analogues and other compounds. The true share with any hit is near 10%. Unless noted, calls come from the whole dose curve; as a rule, active = well fitted curve in the direction sought with a large enough effect; inconclusive = small, poorly fitted or top-dose-only effect, or another doubt; inactive = no such curve, though single readings can be large; an effect the other way counts as inactive or inconclusive.

SMILES | ALDH1A1 inh | GLA inh pH 4.5 | HPGD block | ALOX12 inhib | aGal spleen mod | PNC assembly inh
COCc1cc(C)nc(Nc2ccc(C)c(C)c2)c1C#N | 28µM | 0 | - | 0 | 0 | 0
CCN1C(=S)SC(=O)C1=C1C=C(C)N(CCO)C(C)=C1 | 16µM | 0 | ? | 0 | 0 | ?
O=C(NCCN1CCN(Cc2ccccc2)CC1)C1c2ccccc2C(=O)N2CCc3ccccc3C12 (stereo not given) | 0 | 0 | 0 | 0 | 0 | 0
CC(C)C(O)(C(C)C)C(C)C | ? | - | 0 | 0[11.4 µM] | - | -
CC(C)c1nnc(SCC(=O)Nc2ccc3c(c2)OCO3)n1C | 0 | 0 | 0 | 0 | 0 | -100
O=C(CSCC(=O)NCc1ccco1)NCc1ccco1 | ? | 0 | 0 | 0 | 0 | 0
CC(Oc1ccccc1)C(=O)NC1CCN(Cc2ccccc2)CC1 (stereo not given) | 0 | 0 | 0 | 0 | 0 | -84.1
O=C(O)c1cccc(Cn2c(Cl)c(/C=N/NC(=O)c3ccccc3Cl)sc2=O)c1 | ? | 0 | 28µM | 0 | 0 | 0
Cn1nnnc1SCC(=O)Nc1ccc(S(=O)(=O)N2CCOCC2)cc1 | ? | 0 | - | - | 0 | -
Cc1ccc(CNC(=O)/C=C/C(=O)O)cc1 | 0 | 0 | - | - | 0 | -
CN(C)c1ccc(/C=[N+](\[O-])C(C)(C)/C=N/O)cc1 | 22µM | 0 | 0 | 0 | 0 | 0
Cc1c(C(=O)NC(=S)Nc2ccc(NC(=O)c3cccs3)cc2)oc2ccccc12 | 1.3µM | 0 | 2.8µM | ? | 0 | ?
COc1ccc(C(C)=O)c(O)c1 | ? | 0 | 18µM | 0 | 0 | -
CCOC(=O)c1cc(C#N)c(SCC(=O)c2cc(C#N)c(SC)nc2C)[nH]c1=O | 1.3µM | 0 | 1.4µM | 0 | 0 | 0
CCCCCCCCC/C=C/CC1CC(=O)OC1=O (stereo not given) | 28.2µM | - | 0 | 0 | 0 | -
CC(=O)N1CCN(C(=O)CC2OC(=O)c3ccccc32)CC1 (stereo not given) | 5.01µM | 0 | ? | 0 | 0 | 0
CCN(CC(=O)NCc1cccs1)S(=O)(=O)c1ccc([N+](=O)[O-])cc1 | 0 | 0 | - | - | 0 | -
CCCn1c2ccccc2c2nnc(SC(CC)C(=O)Nc3sc4c(c3C#N)CCCC4)nc21 (stereo not given) | 28.2µM | 0 | 0 | 0 | 0 | ?
CC1(C)CC(=O)C(C(c2cccc(O)c2O)C2C(=O)CC(C)(C)CC2=O)C(=O)C1 | 0[13.5 µM] | - | 0 | 0[11.4 µM] | - | -
CCn1c(SCC(=O)c2ccc3c(c2)OCCO3)nnc1-c1ccco1 | ? | 0 | ? | 0 | 0 | -86
COc1cc(-c2ccc(N=Nc3ccc4c(S(=O)(=O)O)cc(S(=O)(=O)O)c(N)c4c3O)c(OC)c2)ccc1N=Nc1ccc2c(S(=O)(=O)O)cc(S(=O)(=O)O)c(N)c2c1O | ? | 0 | 14.1µM | 0 | 0 | -
CCc1nnc(NS(=O)(=O)c2ccc(NC(=S)NC(=O)/C=C/c3ccccc3)cc2)s1 | ? | 0 | ? | ? | 0 | 0
O=C1CCC(C(=O)NCc2cccnc2)N1 (stereo not given) | 0 | 0 | 0 | 0 | 0 | -100
O=C(CNC(=O)c1ccncc1)N/N=C/c1ccccc1[N+](=O)[O-] | 0 | 0 | - | - | 0 | -
COC(=O)c1c(C)n(-c2ccc(C)cc2)c2ccc(O)cc12 | 0 | 0 | 0 | 0 | 0 | 0
SMILES | ALDH1A1 inh | GLA inh pH 4.5 | HPGD block | ALOX12 inhib | aGal spleen mod | PNC assembly inh
O=S(=O)(c1cc(Cl)ccc1Cl)N1CCN(Cc2ccc3c(c2)OCO3)CC1 | 0 | 0 | 0 | 0 | 0 | ?
COc1cc([N+](=O)[O-])cc2cc(C(=O)N3CCN=C3c3ccccc3)c(=O)oc12 | 0 | 0 | - | - | 0 | -
CCOc1cccc(C(=O)Nc2cccc(C(C)=O)c2)c1 | 0 | 0 | 0 | 0 | 0 | 0
COc1ccc(NC(=O)CC(C)=O)c(OC)c1 | - | 0 | - | - | 0 | -
COc1ccc(NC(=O)c2ccc3c(c2)NC(=O)CO3)cc1OC | 0 | 0 | - | - | 0 | -
O=C(COc1cccc(NC(=O)c2cccc([N+](=O)[O-])c2)c1)c1ccc(F)cc1 | 0 | 0 | 0 | 0 | 0 | ?
Cc1cccc(-n2c(C)cc(/C=C3\NC(=O)NC3=O)c2C)c1 | - | 0 | - | - | 0 | -
